# Measurements: the supplement of paper PMC6555819
# Test system: LXRb homodimer (NR concentration 270 nM)
# Test: PBM binding z-score (relative to random genomic background probes); higher = stronger binding; sequences stand for … in GC…GCGATTGACAGCGTAGAATGAAGG
# How it was run: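 Ligand-free nuclear receptor dimers were bound for 1 h to custom Agilent 4×180K protein-binding microarrays. Detection used antibodies against each partner (one per run). Binding z-scores rest on regression-normalized fluorescence, with random background probes as the reference.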
row,Sequence,PBM binding z-score
1,GGAACGAGGGCAAAGCTGATAGCATCTGTCGACG,-0.711
2,CCTAGCAGGACAATCTGGGTCACTCAAGGCTTGA,-0.672
3,CGAACGAGGGCATGAGTCGATAGCAAATGCCGAT,-0.951
4,TAGCCTAGGTCATGCGGGCCAGTAAAGTGTCGGC,-0.608
5,CGTTACGGGTCACTGACAGGTTATAGCATTTGGA,-0.201
6,AGAATCAGGTTACCAAAGATCAGGGAAACGCTTG,0.162
7,CCTACTGGGCCAAAAAGGTCATCGATGCCGATAA,0.178
8,ATATGTACGTTAAGGGTCATTCAGGTTGGTTCGC,1.31
9,TCTCGGAGGATACGAAGGTCAGAGCTTTCCAGAG,-1.33
10,TCATATAGGTAAAGGTGAAAGTGGAACGATATGA,-0.406
11,CCTGCTAGGTCAATGGCCAGCTAAAGCAGCTCGC,-0.454
12,TCGGACAGGTGAAGGTAACTCAGGTACGCAGTCG,-0.839
13,TCATATAGGTAAAACGTGAAAGTCGGTGTGGTAA,0.255
14,GCAGACAGGTGAAACGCAGGTAACTCACGGTGGC,-1.17
15,CGTCCAAGGTCAGAGAGGTCAGGGAATGCCGAGT,0.359
16,GCTCGGAGGACAAGCTCAGAGCTTTGTCCGTAGA,-0.639
17,TGTAGTTGGTCACGGAGGTCACACACGACGGGTA,0.847
18,CAAACTAGGTCAAGAGGTCACAGTCCGCTTCCCG,1.01
19,CAAACTAGGTCAAGAGGTCGAAGTCCGCTTCCCG,0.502
20,GCCTACGGGTCAAAGGTTATAGCATGAATAGAAT,-0.175

row,Sequence,PBM binding z-score
1,TAGCCTAGGTCATGGGCCAGCATACCACGCGAAC,-0.463
2,CGAACTGGGTCATCCAGGACAGTGAATACATTGA,-0.478
3,CCAGACAGGTGAAAGATAACTCAGTCTGGTACGC,-0.465
4,CCTACTGGGCCATCAGGTCATTGTTATCAACGTT,-0.00639
5,CGAACTAGGACAAGGACAGTGAATCTCCGCACGC,-0.538
6,CAGCCTAGGTCACGGCCAGTATAGGAGGAACGTT,-0.639
7,TCATATAGGTAAATGCTAGGTGAAAGCCCGATCT,-0.102
8,GCTCGGACGACAAGGTCAGAGCTTTGTCCGTAGA,-1.26
9,CAAGCTAGGTCACGAAAGGTCAAAGTCGAATGAC,2.75
10,TAGGCTAGGTCATGGGCCAGTATACCACGCGAAC,-0.308
11,GCAGACAGGTGAAACGCAGGTAAATCAGGGTGGC,-0.862
12,CCTTACGGGTCAAGGTTATTGCACGGGTGGTACG,0.000433
13,ACTGACAGGTGATGAAGGTAACTCAGGCTATCAT,-0.408
14,CAAACTAGGTCATCGGAAGGTCAAAGTCCGCATG,1.45
15,CAAACTAGGTAACGAAAGGTCAAAGTCGAATGAC,2.26
16,TCTCGGAGGACCCGAAGGTCAGAGCTTTCCAGAG,-1.45
17,AACACAGGGTCATCGTAGGCCAGAGTACGCACAG,0.922
18,AGAATGAGGTTATTAAGATCCGGGAATTGCGGTC,-0.217
19,TCATATAGGTAAATGCTAGATGAAAGTCCGATCT,-0.163
20,CCTGCTAGGTCATGGTAAGCTAATCTACAGTATG,-0.0761
